System: VDR:RXRa (NR concentration 270 nM, RXRa partner concentration 90 nM)
Test: PBM binding z-score (relative to random genomic background probes); higher = stronger binding; sequences stand for … in GC…GCGATTGACAGCGTAGAATGAAGG
Procedure: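 Protein-binding microarray (Agilent 4x180K custom design, double-stranded 60-nt probes: 5' GC cap, 34-nt variable region, 24-nt constant primer region; full probe sequence given). Purified or IVT nuclear receptor:RXRα heterodimers (3:1 NR:RXRα, mostly 270:90 nM) or homodimers were incubated for 1 h in PBS with 2% milk and no ligand, then detected with Alexa488 antibodies. Fluorescence from o1-orientation probes (~5 replicates averaged) was converted to z-scores against 500 random hg19 background probes. Variable regions are seed direct-repeat (DR0–DR5) sites, all their single-nucleotide variants and half-site ablations.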

Q: Which PBM binding z-score does the source give for CCGACTGGGGCAGAAAGGTTACCGTACCATCCGG here?
A: 0.919

Q: How did the PBM binding z-score turn out when ACAGGCAGGTGAGTGAAGGTAACTCAGCTGGACG was run?
A: -0.417

Q: How did the PBM binding z-score turn out when TAGCCTAGGTCATTGGGCCAGCATAGTACGCATC was run?
A: 2.14

Q: With CAAACTAGGTCGAGGTCAAAGTCGGTTTGTGCCA as the sequence, how does the PBM binding z-score read?
A: 5.52

Q: How did the PBM binding z-score turn out when CTCGAAAGGTCGTGCTCAGGTGAGGATACCAAAC was run?
A: 3.3

Q: With CGTCCAAGGTCAACGTCAGTGAAAGAGACTCGAA as the sequence, how does the PBM binding z-score read?
A: 4.05

Q: For CCTCGGAGGACAAGAGGAGGTCAGAGCTGCCAGA, which PBM binding z-score is on record?
A: 1.48

Q: With TGTCAAAGTTCAAAGGTAACGAAAGTATCCACAC as the sequence, how does the PBM binding z-score read?
A: 5.07

Q: Which PBM binding z-score does the source give for GCTATTAGTTGAAAAGGCAACCGAATGATTCTCG here?
A: -0.31

Q: GGAACGCGGGCATTCGAGTTGATAGCATGGCGAT was tested. Which PBM binding z-score did it give?
A: -0.234

Q: For CGTCCAAGGTCAGAGTGGTCAGTGAATGCCGAGT, which PBM binding z-score is on record?
A: 3.87

Q: For ACTCGGAGGACGAAGGTCAGAGCTACGCCAGTGA, which PBM binding z-score is on record?
A: 1.15

Q: How did the PBM binding z-score turn out when CAAACTAGGTCACAGAGCTCAAAGTCCGTGCGTA was run?
A: 3.09

Q: ATATGTAGGTTACATCCGGGTCATTCACGCTATG was tested. Which PBM binding z-score did it give?
A: 4.35

Q: How did the PBM binding z-score turn out when ACTAGTTGGTCAGCTGAGGTCACACGCAATTCGG was run?
A: 4.46

Q: Which PBM binding z-score does the source give for GATACAGGATCAAGGCCAGAGTACGCGTATTGAT here?
A: -0.308

Q: With TCTATTAGTTGATTGGGGCAACCGAAACAGCGGA as the sequence, how does the PBM binding z-score read?
A: 0.952

Q: Which PBM binding z-score does the source give for CGTCCATGGTCAGAGAGGTCAGTGAATGCCGAGT here?
A: 4.63

Q: For GCAACGAGGGCATTCGAGTTGATAGCATGGCGAT, which PBM binding z-score is on record?
A: 3.57

Q: With ACTAGCAGGCCAAGGATCACTCAAGATTAGTCCG as the sequence, how does the PBM binding z-score read?
A: -0.428

Q: For CCGACTGGGGCAAAAGGTTACCATAAGCCAGCCC, which PBM binding z-score is on record?
A: 1.08

Q: TCTTGTAGATCATGCAGGTTAAGAAAGCCTGAGT was tested. Which PBM binding z-score did it give?
A: 0.976

Q: ACTAGTTGGTCAGCTCAGGTCACACACAATTCGG was tested. Which PBM binding z-score did it give?
A: 2.23

Q: How did the PBM binding z-score turn out when CGTCAAAGTTCAACTAAGGTAACGTGAAGCACGC was run?
A: 4.37

Q: AGAACGAGGGCAATGAGTTGATAGCACGGGTGGC was tested. Which PBM binding z-score did it give?
A: 4.96

Q: ATCTCTAGGTTAGACTCAGTTCAGTGAAGAACGC was tested. Which PBM binding z-score did it give?
A: 1.7

Q: With TCAGACAGGTGAAGGTAACTCGGGTACGCAGTCG as the sequence, how does the PBM binding z-score read?
A: 1.45

Q: Which PBM binding z-score does the source give for TCATATAGGCAAATGCTAGGTGAAAGTCCGATCT here?
A: 0.571

Q: Which PBM binding z-score does the source give for AATCAAAGTTCAGGACGAGGTAACGTAAAGCACG here?
A: 3

Q: How did the PBM binding z-score turn out when TCTGCTAGGTCAGTCGGTCAGCTAACGAGCTGCC was run?
A: 0.139

Q: Which PBM binding z-score does the source give for TCTATTTGTTGATTAGGGCAACCGAAACAGCGGA here?
A: 0.823

Q: For CCTACTGGGCCTAGGTCATTGATCAGTCAAAGCA, which PBM binding z-score is on record?
A: 0.813

Q: For CGTCCAAGGTCTGAGAGGTCAGTGAATGCCGAGT, which PBM binding z-score is on record?
A: 3.29

Q: Which PBM binding z-score does the source give for AATACAGGGTCACTAGACCAGAGTAGGTACGAAT here?
A: 3.98

Q: TCGAGTAGGTTACTCGGGGCATTCAGCCAACATA was tested. Which PBM binding z-score did it give?
A: 3.33

Q: CCTAGAAGGCCAATCTGGGTCACTCAAGGCTTGA was tested. Which PBM binding z-score did it give?
A: 1.39

Q: With CCTGCTAGGTCATGGTCAGCTAGTCTACAGTATG as the sequence, how does the PBM binding z-score read?
A: 1.65

Q: Which PBM binding z-score does the source give for CCTACCGGGCCAAAAAGGTCATTGATGCCGATAA here?
A: 5.13

Q: How did the PBM binding z-score turn out when CATACTGGGCCATTCAGAGGTCATTGATCATATG was run?
A: 4.15

Q: CCAGACTGGTGAAAGGTAACTCAGTCTGGTACGC was tested. Which PBM binding z-score did it give?
A: -0.0185

Source: the supplement of paper PMC6555819
